This is part of a sample that, as a whole, favours compounds with a hit. Of some 83,000 tested, about 20% had one in any assay.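 In brief: 96-well plates, 48 h treatment, single concentration, percent growth endpoint.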 A number with no mark means an inactive call. The source made the active and inactive calls. Rule for the calls: active = growth percent below 10; inactive = the rest.

This passage reports growth results from PubChem BioAssay (NCI).

Holding throughout (assay): NCI-60 one-dose screen, 48 h (100 = growth as untreated, 0 = no growth, -100 = all killed)
What all share (conditions): 10 µM

Assay [1] concerns SN12C renal.
Assay [2] has as its system UO-31 renal.
Assay [3] concerns TK-10 renal.
Assay [4] has as its system ACHN renal.
The subject of assay [5] is CAKI-1 renal.
Assay [6] concerns A498 renal.
The test system of assay [7] is CCRF-CEM leukemia.
Assay [8] relates to MOLT-4 leukemia.
In assay [9] the test system is SR leukemia.

Consider `O=C1/C(=C\c2ccc(F)cc2)CN(C(=O)c2ccccc2)C/C1=C\c1ccc(F)cc1`, for which the growth in [1] was 14.1%; in assay [2] it was 38.7%; in assay [3], 79.7%; in assay [4], 24.3%; in assay [5] it was 21.3%; in [6] it was 52.3%. The results for the growth in [7], in assay [8] and in [9] were -12.6% (active), 4.36% (active) and -15.1% (active), respectively.
With `O=C(Nc1cccc(-n2cc(-c3ccncc3)c(-c3ccc(O)c(Cl)c3)n2)c1)c1cc(C(F)(F)F)cc(C(F)(F)F)c1`, the growth in [1] was 63.6%; in [2] it was 47.8%; in assay [3], 62%; in [4], 44.8%; in assay [5], 30.7%; in [6], 57.2%. Also, the growth was 29.5% in assay [7], 34.4% in assay [8] and 39.1% in [9].
For `Clc1ccc(Nc2ccnc(NCCNc3ccnc4cc(Cl)ccc34)n2)cc1`, the growth in assay [1] is 48%; in assay [2], -26.3% (active); in assay [3], -29.9% (active); in [4], -7.16% (active); in assay [5], -7.16% (active); in [6], 17.9%. In addition, the growth is 1.25% (active) in assay [7], -28% (active) in assay [8] and -22.3% (active) in [9].
Turning to `Cc1ccc(S(=O)(=O)Oc2ccc3c4c(c(=O)oc3c2)CCCCC4)cc1`, the growth in assay [1] is 66.2%; in assay [2], 64.6%; in assay [3], 74.3%; in assay [4], 78.7%; in [5] it was 59.6%; in [6], 61.8%. In addition, the growth in assay [7] is 43%; in [8] it was 42.2%; in assay [9] it was 2.57% (active).
With `COc1ccc(/C=C2/CN(C(=O)c3ccc(C)cc3)C/C(=C\c3ccc(OC)cc3)C2=O)cc1`, the growth is 90.7% in assay [1]; 58.5% in assay [2]; 113% in assay [3]; 92% in assay [4]; 85.2% in assay [5]; 89.4% in [6]. Also, the growth was 71.3% in assay [7], 69.3% in assay [8] and 12.8% in [9].
`COc1cccc(C(=O)Nc2ccc(CN3CCc4nc5cc(OC)c(OC)cc5cc43)cc2)c1`: the growth in assay [1] is 54.1%; in [2], 27.5%; in assay [3], 42.4%; in assay [4] it was 36.9%; in [5], 21.7%; in [6], 20.5%. Besides, the growth in [7] was 28.7%; in assay [8], 25.7%; in assay [9], 24.1%.
Consider `COc1cc(Cl)cc(-c2nn(-c3cccc(NC(=O)Nc4ccc(Cl)c(C(F)(F)F)c4)c3)cc2-c2ccncc2)c1`, for which the growth was 13.8% in [1]; 11.1% in assay [2]; 37.5% in assay [3]; 8.78% (active) in [4]; 9.38% (active) in [5]; -9.18% (active) in assay [6]. Besides, the growth in assay [7] is 1.88% (active); in assay [8], -9.68% (active); in assay [9], -27.5% (active).
For the molecule `O=S(=O)(NCCNc1nccc(-c2c(-c3ccc(F)cc3)nc3sccn23)n1)c1ccc2ccccc2c1`, the growth in assay [1] was 80.7%; in assay [2], 43.4%; in assay [3], 83.7%; in assay [4] it was 56.6%; in assay [5], 68.5%; in assay [6] it was 79.5%. Further, the growth in [7] was 61.7%; in [8], 54%; in [9], 46.6%.
Take `N=C(N)c1ccc(-c2ccc(-c3cccs3)o2)cc1`: the growth was 54.5% in assay [1]; 65.9% in assay [2]; 96.5% in assay [3]; 62.7% in assay [4]; 37.8% in assay [5]; 33.5% in assay [6]. Further, the growth in assay [7] is 19.9%; in [8], -2.16% (active); in [9], -24.5% (active).
For `Cc1ccc(S(=O)(=O)OCCN(CCOS(=O)(=O)c2ccc(C)cc2)c2c[nH]c(=O)[nH]c2=O)cc1`, the growth in assay [1] is 97.4%; in assay [2], 82.8%; in [3] it was 112%; in assay [4], 99%; in assay [5] it was 97.5%; in [6] it was 117%. Moreover, the growth in [7] was 101%; in assay [8], 104%; in assay [9], 104%.
With `Cc1cc2c(C)c3cc(C)c(N)cc3nc2cc1N`, the growth in assay [1] was 12.5%; in [2], 7.87% (active); in [3], -4.14% (active); in assay [4] it was 9.76% (active); in assay [5] it was 14.8%; in assay [6] it was -5.82% (active). Further, the values for the growth in assay [7], in [8] and in assay [9] were 6.08% (active), -7.23% (active) and -24.3% (active), respectively.
On to `CCOC(=O)N1C=CC2C=CC1C1C=CC=CC2N1C(=O)OCC` (stereo not drawn), for which the growth in [1] was 99.3%; in [2], 83.4%; in assay [3] it was 111%; in assay [4] it was 101%; in [5], 84.5%; in assay [6], 89.7%. Moreover, in [8], the growth was 95.5%.
For the molecule `CSc1nn(-c2ccccc2)c2ncnc(Oc3ccccc3)c12`, the growth in assay [1] is 86.2%; in assay [2], 7.79% (active); in assay [3] it was 106%; in [4], 106%; in assay [5], 88.7%; in [6] it was 138%. In addition, the growth in assay [7] is 89.6%; in [8], 97.3%; in assay [9], 84%.
Take `O=C(Nc1ccc(CN2CCc3nc4cc(O)c(O)cc4cc32)cc1)c1ccc(Cl)c(Cl)c1`: the growth in assay [1] is 97.4%; in [2] it was 88.9%; in [3] it was 122%; in assay [4] it was 98.2%; in assay [5], 96.4%; in assay [6], 103%. Further, the growth in assay [7] was 78%; in assay [8], 106%; in [9], 94.5%.
Regarding `Cn1c([N+](=O)[O-])cnc1/C=C1\Oc2ccccc2C1=O`, the growth in assay [1] is -18.2% (active); in assay [2], -39.3% (active); in assay [3] it was -28.8% (active); in assay [4], 3.1% (active); in assay [5], -23% (active); in [6], -3.16% (active). The growth in assay [7] is 2.77% (active); in [9], 9.62% (active).
Take `CSc1nn(-c2ccccc2)c2ncnc(Oc3ccc(C)cc3)c12`: the growth in assay [1] was 88.8%; in assay [2] it was 84.4%; in assay [3], 94.2%; in [4] it was 76%; in [5], 84.8%; in [6], 67.8%. Also, the figures for the growth in assay [7] and in assay [9] were 90.5% and 91.8%, respectively.
For the molecule `N=C(N)c1ccc(-c2ccc(-c3cccs3)s2)s1`, the growth in assay [1] was -74.9% (active); in assay [2], -77.1% (active); in assay [3], -51.1% (active); in [4], 66.4%; in [5], -49% (active); in assay [6], -32.6% (active). Besides, the growth in assay [7] is -52.3% (active); in assay [9] it was -50.9% (active).
In the case of `COc1ccc(-c2nn(-c3cccc(NC(=O)Nc4cc(C(F)(F)F)cc(C(F)(F)F)c4)c3)cc2-c2ccncc2)cc1Cl`, the growth was 18.9% in [1]; -11.6% (active) in assay [2]; 11.8% in assay [3]; 11% in assay [4]; -12.3% (active) in assay [5]; -16.5% (active) in assay [6]. Also, the growth in assay [7] was -17.8% (active); in assay [8], -15.3% (active); in assay [9], -19.6% (active).
With `Nc1c(C(=O)Nc2cccc(F)c2)sc2nc3c(cc12)C(=O)CCC3`, the growth is 37.4% in assay [1]; 56.1% in assay [2]; 85.5% in assay [3]; 53.6% in assay [4]; 28% in [5]; -12.1% (active) in assay [6]. The growth in [7] is 17.9%; in assay [9], 16.1%.
Regarding `Cc1cc(=O)n2nnc3c4ccccc4ccc3n12`, the growth in assay [1] is 37.2%; in [2], 46.8%; in [3] it was 74.1%; in assay [4], 78.1%; in assay [5], 67.8%; in assay [6] it was 108%. The growth in [7] was 23.4%; in assay [9], 9.54% (active).
In the case of `O=C(Nc1ccc(OS(=O)(=O)c2ccccc2)cc1)C12CC3CC(CC(C3)C1)C2`, the growth was 63.5% in [1]; 44.6% in assay [2]; 68.6% in [3]; 78.5% in [4]; 54.7% in [5]; 14.4% in assay [6]. For the same molecule, the growth was 40.2% in [7], 39.5% in [8] and 11.2% in assay [9].
Regarding `CCOC(=O)C1(CC(C)C)CCOC1=O` (stereo not drawn), the growth is 94.7% in assay [1]; 90.1% in assay [2]; 106% in assay [3]; 98.2% in assay [4]; 92.4% in assay [5]; 107% in [6]. Moreover, the growth in [8] is 100%.
Turning to `CCCCCCCNc1nc(C=O)ncc1-c1ccc(C(F)(F)F)cc1`, the growth in assay [1] was 101%; in [2], 63.1%; in assay [3] it was 97%; in assay [4], 104%; in assay [5], 98.4%; in assay [6] it was 86.2%. Further, the growth in assay [8] is 86.5%.
`COc1cc(Nc2ncnc(Nc3ccc4c(n3)NC(=O)C(C)(C)O4)n2)cc(OC)c1OC`: the growth in assay [1] is 18.9%; in [2] it was -6.15% (active); in assay [3], -36.4% (active); in assay [4] it was 14.6%; in assay [5], -10.2% (active); in [6] it was -75.1% (active). Besides, the growth in [7] was 25.1%; in assay [8], 33.9%; in [9] it was 9.18% (active).
Regarding `O=C1/C(=C/c2ccc([N+](=O)[O-])o2)Oc2ccccc21`, the growth in [1] was -2.18% (active); in assay [2], -61.5% (active); in assay [3], -55.8% (active); in assay [4] it was -9.64% (active); in assay [5], -4.42% (active); in assay [6], 70.3%. Besides, the growth in [7] is -1.87% (active); in assay [9], 9.39% (active).
On to `COc1cc(Cl)cc(-c2nn(-c3cccc(NC(=O)c4ccc(N5CCOCC5)c(C(F)(F)F)c4)c3)cc2-c2ccncc2)c1`, for which the growth in assay [1] is 79.8%; in assay [2] it was 40.7%; in assay [3], 90.6%; in assay [4], 50.1%; in [5], 46.7%; in [6], 31.5%. Also, the growth is 31.7% in [7] and 18.4% in [9].
Consider `O=C(N/N=C/c1cc2ccccc2c2ccccc12)c1cc(O)c(O)c(O)c1`, for which the growth in [1] is 69.8%; in assay [2], 39.2%; in [3], 69.2%; in assay [4], 47.2%; in assay [5], 43.7%; in assay [6], 106%. In addition, the growth in [7] is 11.3%; in assay [8], 35.6%; in assay [9], 9.56% (active).
For `COc1ccc(Nc2nc3ccc(NC(=O)NC4CCCCC4)cc3[nH]c2=O)cc1`, the growth in [1] was 91.6%; in [2] it was 94.5%; in assay [3], 117%; in assay [4], 94.8%; in assay [5] it was 87.7%; in assay [6] it was 109%. The growth in assay [7] was 91.6%; in assay [9], 103%.
